Measurements: PubChem BioAssay AID1903 (Southern Research Specialized Biocontainment Screening …, 2009)
Out of some 310,000 compounds screened, about 1,200 (0.39%) were called active. How the calls were made is not given here. The list is a sample of the results. Potency and affinity values are given separately.

The molecules below were run against Large T antigen (Simian virus 40) (UniProt P03070) (assay: SV40 large T antigen inhibitors, biochemical (AID 1903)). Details: SV40 large T antigen ATPase/helicase inhibition assay; at 20 µM; active compounds read high.
Chain of Large T antigen (Simian virus 40) (P03070 whole entry, looked up): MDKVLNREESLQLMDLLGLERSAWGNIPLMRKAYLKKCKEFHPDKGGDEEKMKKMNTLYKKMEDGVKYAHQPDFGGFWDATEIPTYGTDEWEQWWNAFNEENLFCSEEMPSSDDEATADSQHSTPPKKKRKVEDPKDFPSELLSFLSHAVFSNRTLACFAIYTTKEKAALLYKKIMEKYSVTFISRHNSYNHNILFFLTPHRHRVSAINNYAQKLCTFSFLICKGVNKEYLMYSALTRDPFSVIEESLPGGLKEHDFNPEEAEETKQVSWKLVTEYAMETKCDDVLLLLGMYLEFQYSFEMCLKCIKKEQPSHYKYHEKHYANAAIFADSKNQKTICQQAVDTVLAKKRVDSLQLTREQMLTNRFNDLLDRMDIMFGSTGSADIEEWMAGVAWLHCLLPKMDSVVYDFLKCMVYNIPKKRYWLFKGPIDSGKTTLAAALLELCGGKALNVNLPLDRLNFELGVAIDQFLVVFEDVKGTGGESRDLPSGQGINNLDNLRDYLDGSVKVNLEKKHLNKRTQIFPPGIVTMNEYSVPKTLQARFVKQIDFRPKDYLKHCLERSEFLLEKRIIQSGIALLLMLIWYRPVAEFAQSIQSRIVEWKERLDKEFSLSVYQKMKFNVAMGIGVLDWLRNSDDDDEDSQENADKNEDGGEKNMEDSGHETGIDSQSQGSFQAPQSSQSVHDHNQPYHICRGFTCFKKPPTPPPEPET

inhibition, inactive:
CCCCC(CC)CNC(=O)c1ncn[nH]1 (centres undefined) 9.07%
CCCCC(CC)CNC(=O)c1cccs1 (centres undefined) 0.58%
CC1(C)CN(c2ccc(F)cc2)C1=O 10%
CC1(C)CN(c2ccc(N3CC(C)(C)C3=O)cc2)C1=O 7.74%
Oc1ccc(N=Cc2ccc(OCc3ccccc3)cc2)cc1 15.6%
Oc1ccc(/C=N/N=C/c2ccc(O)cc2)cc1 27.4%
CC1CCCC(C)N1/N=C/c1ccc(O)c(O)c1 (centres undefined) 32.1%
COc1ccc(/C=N/N=C/c2ccc(OC)c(O)c2)cc1O 1.26%
CCn1c(CNC(=O)c2ccco2)nnc1SCC(=O)Nc1ccc(Br)cc1F 3.84%
CCN(CC)S(=O)(=O)c1ccc(Cl)c(NC(=O)COc2ccc(OC)cc2)c1 21.5%
COc1ccccc1Cn1cccc1C=O -6.2%
Cc1ccc(CCNC(=O)C2CCC(=O)N2Cc2ccc(F)cc2)cc1 (centres undefined) 8.48%
CC(=O)Nc1ccc2[nH]ccc2c1 18.6%
C/C(=N\O)c1ccc2[nH]ccc2c1 8.8%
O=C(CNC(=O)c1ccco1)N/N=C/c1ccc(O)c([N+](=O)[O-])c1 -0.16%
Oc1c(Br)cc(/C=N/NC(=S)NCC2CCCO2)cc1Br (centres undefined) 27.3%
COc1cccc(/C=N/NC(=O)CNC(=O)c2ccco2)c1O 23.9%
COc1ccc(/C=N/NC(=S)NCC2CCCO2)cc1 (centres undefined) 7.07%
O=C(NCC1CCCO1)C(=O)N/N=C/c1ccc(O)c(Cl)c1 (centres undefined) 30.4%
COc1cc(/C=N/NC(=O)C(=O)NCc2ccco2)cc(Cl)c1O 28.7%
COc1cc(/C=N/NC(=O)C(=O)NCc2ccco2)cc(Br)c1O 29.1%
COc1cc(/C=N/NC(=O)C(=O)NCC2CCCO2)cc(Cl)c1O (centres undefined) 22.2%
COc1ccc(OC)c(S(=O)(=O)N2CCC(C(=O)NC3CCCC3)CC2)c1 8.53%
NC(=O)CC(NC(=O)Cc1cccc2ccccc12)c1ccc(NC2CC3CCC2C3)c([N+](=O)[O-])c1 (centres undefined) 17.8%
O=C(CCn1c(=O)oc2ccccc21)N1CCN(c2ccc(F)cc2)CC1 2.5%
COC(=O)C1=C(C)NC(=O)NC1c1ccco1 (centres undefined) 8.25%
C=CCOc1ccc(Oc2cc(C)nc(SC)n2)nn1 19.1%
CCCOC(=O)c1cccc(NC(=O)C(C)(C)C)c1 -1.32%
O=C(CNC(=S)N(Cc1ccccc1Cl)C1CCCC1)NCCN1CCOCC1 3.17%
COc1cccc(O)c1CN1CCCC(C(=O)c2cccc(C(F)(F)F)c2)C1 (centres undefined) 4.62%
Cn1c(=O)c([N+](=O)[O-])c(NCC(O)c2ccccc2)c2ccccc21 (centres undefined) 21.3%
Cn1c(=O)[nH]c(=O)c2c1nc(CN1CCN(c3cccc(Cl)c3)CC1)n2CCc1ccccc1 1.29%
COc1ccc(-c2c(C#N)c(N)n(N)c(=O)c2C#N)cc1Cl 3.3%
COc1ccc(/C=C2\N=C3CCCCCN3C2=O)cc1 3.96%
O=c1/c(=C/c2ccc(O)cc2)sc2n1CCCN=2 29.1%
O=C1/C(=C/c2ccncc2)N=C2CCCCCN12 18.3%
COc1ccc(/C=C2\N=C3CCCCCN3C2=O)cc1OC 13.5%
COc1cccc(/C=C2\N=C3CCCCCN3C2=O)c1 13.8%
CN(C)c1ccc(/C=c2\sc3n(c2=O)CCCN=3)cc1 7.47%
COc1ccc(/C=C2/N=C3CCCCCN3C2=O)cc1 4.2%
COc1ccc(/C=C2/N=C3CCCCCN3C2=O)cc1OC 6.08%
CCC1Sc2ccc(S(=O)(=O)N3CCN(c4ccccc4)CC3)cc2NC1=O (centres undefined) -0.58%
O=C1C(=O)N(CCS(=O)(=O)c2ccccc2)c2ccc(F)cc21 3.86%
CN1CC(=O)N(CC(=O)Nc2cccc(S(=O)(=O)N3CCOCC3)c2)C1=O 4.06%
CCCc1nnc(NC(=O)C(=O)NCCN(CC)CC)s1 0.4%
COCCCNC(=O)COc1ccc(-c2nccc(-c3ccccn3)n2)cc1 4.04%
C=CCn1c(SCC(=O)N2CCCC2)nc2c([nH]c3ccccc32)c1=O 5.61%
CCCCn1c(SC(C)C(=O)c2ccc(OC)cc2)nc2cc(S(N)(=O)=O)ccc21 (centres undefined) 17.9%
COc1cc(OC)c(C(=O)N/N=C/c2ccoc2)cc1OC 13.6%
O=[N+]([O-])c1ccccc1CNCCCCO 0.09%
O=C(NCCC1=CCCCC1)c1ccc(Cl)c(S(=O)(=O)Nc2ccccc2)c1 -7.13%
Cc1ccc(C)c(NC(=O)CN(C)C(=O)c2nn(C)c(=O)c3ccccc23)c1 6.79%
CCOc1cc(/C=N/Nc2nnc(C)n2N)ccc1O 24.2%
COc1ccc(/C=N/Nc2nc(N3CCCC3)nc(N3CCCC3)n2)cc1 -2.38%
COc1ccc(/C=N/Nc2nc(N3CCCCC3)nc(N3CCCCC3)n2)cc1[N+](=O)[O-] 4.11%
CCOc1ccc(/C=N/Nc2nc(N3CCCC3)nc(N3CCCC3)n2)cc1OC -0.04%
CCOc1cc(/C=N/Nc2nncc(-c3ccccc3)n2)ccc1O 8.31%
Nc1c(Cl)ncnc1N/N=C/c1cccc(O)c1 28.2%
COc1ccc(/C=N/Nc2ncnc(Cl)c2N)cc1OC 19%
COc1ccc(/C=N/Nc2nc(Nc3ccccc3)nc(N3CCCCC3)n2)cc1OC -16.1%
O=c1c(Cl)c(Nc2cccc(Cl)c2)cnn1-c1nc2ccccc2s1 -0.81%
COCCCNC(=O)C(C)N1c2cccc3cccc(c23)S1(=O)=O (centres undefined) 3.72%
CCOC(=O)c1sc(=S)n(-c2ccc(OC)cc2)c1N 15.3%
Cc1ccc(CN2CCN(CC(=O)NCCCN3CCN(c4ccc(F)cc4)CC3)C2=O)cc1 3.02%
